Inconclusive results are not listed. Unmarked numbers belong to inactive results. The call rests on the fitted dose curve; in most records, active means well fitted activation curve with a large enough effect in the repeat runs; inconclusive means weak or mixed curves; inactive means flat fitted curve, though single readings scatter.
Assay: A CellTox Green Cytotoxicity Assay to monitor cytotoxicity in HEK293 cells - 40 hour (AID 1224871); further: nearly all actives have a fitted effect of over 45% in size
Details: CellTox Green fluorescence; series mostly up to 76.8 µM; cytotoxicity increase: at the top concentration
Source text: National Center for Advancing Translational Sciences [NCATS]
NIH Chemical Genomics Center [NCGC]
U.S. Environmental Protection Agency [EPA]
National Institutes of Environmental Health Sciences [NIEHS]
National Toxicology Program [NTP]
Cell-based models are critical for drug discovery. Determining the natural cytotoxic effects resulting from test compounds is an essential research activity. A CellTox Green Cytotoxicity Assay to monitor cytotoxicity in real time of continues cell culture during 40 hours of the compound treatment was used to screen Tox21 10K library compounds in Hek293 cells. CellTox Green Cytotoxicity Assay is a nonlytic, homogeneous, biofluorescent method to measure cytotoxicity in cell culture after experimental manipulation. The assay system uses a proprietary asymmetric cyanine dye that is excluded from viable cells but preferentially stains the dead cell's DNA. […] Viable cells produce no appreciable increases in fluorescence. Therefore, the fluorescence signal produced by the binding interaction with dead cell DNA is proportional to cytotoxicity.
The mixture of Hek293 cell suspension and reagents were dispensed at 600cells/6 ul/well in 1536-well tissue culture treated black solid bottom plates using a Multidrop dispenser. After the assay plates were incubated at a 37 C/5% CO2 incubator for 5 hours, 23 nL of compounds dissolved in DMSO, positive and negative controls was transferred to the assay plate by a pintool work station. The plates were incubated at 37 C for 40 hours. The fluorescence intensity were measured at 0h, 8h, 16h, 24h, 32h and 40h time points using ViewLux plate reader during compound treatment.
On the % scale 0 is the no-effect control and ±100 the full control effect.

Structure (SMILES)	cytotoxicity increase
BrCc1cccc(Oc2ccccc2)c1	0.115%
COc1ccc(-c2cc(=O)c3c(O)cc(O[C@@H]4O[C@H](CO[C@@H]5O[C@@H](C)[C@H](O)[C@@H](O)[C@H]5O)[C@@H](O)[C@H](O)[C@H]4O)cc3o2)cc1O	-3.51% [at 35.3 µM]
Oc1cn2c(n1)Nc1ccc(Cl)c(Cl)c1C2	2.17% [at 15.8 µM]
COc1ccc(OC)c(Cl)c1	0.178%
CC(N)C(=O)OC(C)(C)Cc1ccc(Cl)cc1 (stereo not given)	-18.1% [at 35.3 µM]
CN(C)c1ccc(C=O)cc1	-13.1%
FC(F)(F)c1ccccc1-n1ccnc1	-9.37% [at 35.3 µM]
C=CCCCCCCCCCCCC	-8%
CN=C(NC#N)Nc1ccc(C2=NNC(=O)CC2C)cc1 (stereo not given)	1.05% [at 35.3 µM]
Cc1ccsc1/C=C/C1=NCCCN1C	-5.97% [at 35.3 µM]
Nc1ccc(S(=O)(=O)Nc2ccc(Cl)nn2)cc1	17.2% [at 35.3 µM]
O=S(=O)(O)c1cc(O)c2ccc(Nc3ccccc3)cc2c1	-0.37%
CC(CN)CC(C)(C)CCN (stereo not given)	-2.93% [at 200 µM]
COc1ccc(S(=O)(=O)N2c3ccc(Cl)cc3[C@@](O)(c3ccccc3Cl)[C@H]2C(=O)N2CCC[C@@H]2C(N)=O)cc1OC	4.63% [at 35.3 µM]
Cc1ccc(S(=O)(=O)O)c(C)c1	-3.77%
CCN(C)C(=O)Oc1cccc([C@H](C)N(C)C)c1	4.86% [at 35.3 µM]
Nc1ccc2cc(S(=O)(=O)O)cc(O)c2c1	-15.6%
CCCC/C=C/C=C\C=O	-11.6%
NC(CO)C(=O)NNCc1ccc(O)c(O)c1O (stereo not given)	10.9% [at 35.3 µM]
CO[C@@H]1[C@@H](OC(N)=O)[C@@H](O)[C@H](Oc2ccc3c(O)c(NC(=O)c4ccc(O)c(CC=C(C)C)c4)c(=O)oc3c2C)OC1(C)C	-3.95% [at 35.3 µM]

Structure (SMILES)	cytotoxicity increase
CN(C)CCOCCO	-9.03%
Nc1ncnc(Nc2ccccc2)n1	-0.927% [at 35.3 µM]
CCCCN	-11.9% [at 35.3 µM]
Cc1ccccc1C(=O)Nc1ccc(C(=O)N2CCCC(N(C)C)c3ccccc32)cc1 (stereo not given)	-2.85% [at 35.3 µM]
O=C(OCC(COC(=O)c1cccnc1)(COC(=O)c1cccnc1)COC(=O)c1cccnc1)c1cccnc1	4.5% [at 35.3 µM]
CN1CCN(CC(=O)N2c3ccccc3C(=O)Nc3cccnc32)CC1	-2.67% [at 6.97 µM]
CC(C)C[C@H](NC(=O)CNC(=O)[C@H](Cc1ccc(O)cc1)NC(=O)[C@H](CO)NC(=O)[C@H](Cc1c[nH]c2ccccc12)NC(=O)[C@H](Cc1cnc[nH]1)NC(=O)[C@@H]1CCC(=O)N1)C(=O)N[C@@H](CCCN=C(N)N)C(=O)N1CCC[C@H]1C(=O)NCC(N)=O (stereo in doubt)	-0.0395% [at 35.3 µM]
OC[C@H](Cc1cccc(O)c1)[C@H](CO)Cc1cccc(O)c1	-5.48%
O=C1CC(c2ccc(Cl)cc2)CC(=O)N1	-7.71% [at 35.3 µM]
CC(=O)Nc1ccc(S(=O)(=O)Cl)cc1	0.115%
CC(=O)c1ccc2c(c1)Cc1ccccc1-2	4.09%
C[Si](C)=O	12.6% [at 6.97 µM]
C=C(C)C(=O)OCC(C)(C)COC(=O)C(=C)C	20.7%
CCCCNc1ccc(C(=O)OCCN(C)C)cc1	-20.8% [at 35.3 µM]
O=C(OCc1ccccc1)C(=O)OCc1ccccc1	-3.19%
COc1cc2c(cc1OC)[C@@H]1CC(=O)[C@@H](CC(C)C)CN1CC2	12.2% [at 35.3 µM]
O=C(OCC1(COC(=O)c2cccnc2)CCCC(COC(=O)c2cccnc2)(COC(=O)c2cccnc2)C1O)c1cccnc1	9.85% [at 35.3 µM]
CCCC(=O)C(C)=O	-0.0524%
CC(C)CC(C)CC(C)CC(C)COC(=O)c1ccccc1C(=O)OCC(C)CC(C)CC(C)CC(C)C (stereo not given)	-10.4%
CCCCCCCCC(=O)Cl	-5.38%
